{
  "source": "PubChem BioAssay AID2314",
  "about": "(National Center for Advancing Translational Sciences (NCATS), 2010)",
  "note": "The whole screen tested about 300,000 compounds, of which about 37,000 (12%) were called active. The sample holds actives, similar compounds and a random draw of the others, so the mix is not that of the screen. A number with no mark means an inactive call. Rule as the data show it: active = max response mostly above about 13% (no sharp cut-off); inactive = mostly below about 14%.",
  "data": [
    {"assay": "Cycloheximide Counterscreen for Small Molecule Inhibitors of Shiga Toxin; also: read at 38.3 µM for the half of the compounds with a filed dose; 0% is about no effect", "conditions": "cell reporter, cycloheximide protein synthesis inhibition counterscreen; hits give high values", "values": [
      {"smiles": "C/C(=N\\NS(=O)(=O)c1cccc([N+](=O)[O-])c1)c1cc2ccccc2o1", "max response": "1.29%"},
      {"smiles": "O=C(NCCN1CCOCC1)Nc1cccc(Cl)c1", "max response": "20.1%"},
      {"smiles": "O=c1[nH]c(SCc2ccccc2)nnc1-c1ccccc1", "max response": "11% (active)"},
      {"smiles": "CCNS(=O)(=O)c1ccc(CCC(=O)N2CCN(c3cc(Cl)ccc3C)CC2)cc1", "max response": "-1.74%"},
      {"smiles": "COc1cccc(NC(=O)CN2CCN(CC(=O)Nc3ccccc3Cl)CC2)c1", "max response": "-0.686%"},
      {"smiles": "O=C(NCc1ccncc1)C1CCN(C(=O)c2cccc(Cl)c2)CC1", "max response": "-4.47%"},
      {"smiles": "COc1cc(C(=O)NN(CCC#N)C2=NS(=O)(=O)c3ccccc32)cc(OC)c1OC", "max response": "-4.44%"},
      {"smiles": "O=C(NCc1ccccn1)c1cnc2sccn2c1=O", "max response": "-2.63%"},
      {"smiles": "NC(=O)c1nsc(C(=O)N(CCCN2CCOCC2)C(C(=O)NC2CCCCC2)c2ccc(Cl)cc2)c1N", "note": "(configuration not stated)", "max response": "0.533%"},
      {"smiles": "COc1cc(OC)c(-n2cc(-c3ccc(Cl)cc3)[nH]c2=O)cc1Cl", "max response": "0.883%"},
      {"smiles": "COc1ccc(N(CC(=O)NCc2ccc(F)cc2)C(=O)CCC(=O)Nc2nccs2)cc1", "max response": "2.82%"},
      {"smiles": "CCS(=O)(=O)c1ccc(O)c(NC(=O)COc2ccc(Cl)cc2)c1", "max response": "-2.47%"},
      {"smiles": "CC(C)(C)c1cnnn1-c1ccc([N+](=O)[O-])cc1", "max response": "6.21%"},
      {"smiles": "O=C(O)/C=C/C(=O)Nc1ccc(F)cc1F", "max response": "7.97%"},
      {"smiles": "O=C(Nn1c(SCc2ccc([N+](=O)[O-])cc2)nc2ccccc2c1=O)c1ccc(F)cc1", "max response": "116% (active)"},
      {"smiles": "CC(C)c1ccc(NC2CCCN(C(=O)c3ccncc3)C2)cc1", "note": "(configuration not stated)", "max response": "-4.01%"},
      {"smiles": "CC(C)OC(=O)CN1CCN(c2ccc(Cl)cc2)CC1", "max response": "-1.75%"},
      {"smiles": "CCc1ccc(CNC(=O)C2CCN(c3nnc(C)c4c(C)n(-c5ccc(C)cc5)nc34)CC2)cc1", "max response": "-4.27%"},
      {"smiles": "O=C(CCSc1ccccc1)NCCSc1ccccn1", "max response": "-3.74%"},
      {"smiles": "O=C(Nc1ccc(S(=O)(=O)NCC2CCCO2)cc1)c1ccc(F)cc1", "note": "(configuration not stated)", "max response": "-1.11%"},
      {"smiles": "CCOC(=O)N1CCN(S(=O)(=O)c2ccc(OC)cc2)CC1", "max response": "-1.81%"},
      {"smiles": "O=C(COC(=O)C1CCCCC1)Nc1ccc([N+](=O)[O-])cc1", "max response": "24.8% (active)"},
      {"smiles": "CC(C)(C)NC(=O)NC(=O)COC(=O)Cc1c(F)cccc1Cl", "max response": "6.65%"},
      {"smiles": "CC1(C)c2[nH]c3ccccc3c2C[C@H]2C(=O)N(N)CC(=O)N21", "max response": "-5.11%"},
      {"smiles": "NC(=O)COc1ccc(NC(=O)c2ccccc2-c2ccccc2)cc1", "max response": "-2.28%"},
      {"smiles": "CCN(CC)Cc1cc(C(C)=O)ccc1O", "max response": "-3.77%"},
      {"smiles": "COc1cc(-c2cc(C(=O)OCC(=O)Nc3ccc4c(c3)OCO4)c3ccccc3n2)cc(OC)c1OC", "max response": "4.65%"},
      {"smiles": "COc1ccc(OC)c(C(C)NC(=S)Nc2ccc(S(=O)(=O)Nc3ncccn3)cc2)c1", "note": "(configuration not stated)", "max response": "-0.745%"},
      {"smiles": "CCCCCCOC(=O)NCC(O)c1ccccc1", "note": "(configuration not stated)", "max response": "29.3% (active)"},
      {"smiles": "O=C(N/N=C/c1cccc(Br)c1)c1ccc(N2CCCC2=O)cc1", "max response": "-5.81%"},
      {"smiles": "Cc1ccc(NC(=O)CN2CCC(C(N)=O)CC2)cc1[N+](=O)[O-]", "max response": "15.7% (active)"},
      {"smiles": "CCOC(=O)c1oc2ccccc2c1NC(=O)c1cccs1", "max response": "-3.1%"},
      {"smiles": "Cc1ccc(C)c(N2CCN(C(=O)CCCn3c(=O)c4cccn4c4cccnc43)CC2)c1", "max response": "-1.51%"},
      {"smiles": "CC(C)n1c(=S)[nH]c2cc(C(F)(F)F)ccc21", "max response": "12.9%"},
      {"smiles": "COc1ccc(Oc2coc3cc(OC(=O)c4cncc(Br)c4)ccc3c2=O)cc1", "max response": "5.74%"},
      {"smiles": "COc1ccc(NC(=O)C2CCN(S(=O)(=O)c3ccc4[nH]c(=O)oc4c3)CC2)c(OC)c1", "max response": "-1.11%"},
      {"smiles": "CCc1cc2c(=O)n(-c3ccccc3)c(SCC(=O)O)nc2s1", "max response": "-0.568%"},
      {"smiles": "COc1ccc(-c2cc(C(=O)N(C)Cc3ccccc3)c3ccccc3n2)cc1", "max response": "10.1%"},
      {"smiles": "COC(=O)c1ccccc1NC(=O)Cc1ccccc1OC", "max response": "-2.67%"},
      {"smiles": "COc1ccc(/C=C(\\C#N)c2c[nH]c3ccccc23)cc1", "max response": "47.7% (active)"},
      {"smiles": "CCN(CC)CCN(C(=O)c1ccc(S(=O)(=O)N2CCOCC2)cc1)c1nc2cc3c(cc2s1)OCCO3", "max response": "13.6% (active)"},
      {"smiles": "O=C(N/N=C/c1c(Cl)[nH]c2ccccc12)c1sc2ccccc2c1Cl", "max response": "12.8% (active)"},
      {"smiles": "Cc1ccnc(Nc2nc3ccccc3s2)n1", "max response": "55.1% (active)"},
      {"smiles": "O=C(O)c1ccc(/C=N/NC(=O)c2ccc(Br)cc2)cc1", "max response": "-2.33%"},
      {"smiles": "CCCCC(=O)Nc1ccc(C(=O)NCCCn2ccnc2)cc1", "max response": "3.08%"},
      {"smiles": "COc1ccc(C2NC(=O)C(=O)/C2=C(\\O)c2ccc(Cl)cc2)cc1OC", "note": "(configuration not stated)", "max response": "-4.04%"},
      {"smiles": "O=C(Nc1nnc(S(=O)(=O)N2CCOCC2)s1)c1cccc(Br)c1", "max response": "7.79%"},
      {"smiles": "CCc1nn(CCCC(=O)Nc2ccc(C)cc2C)c(=O)c2cc3occc3n12", "max response": "0.647%"},
      {"smiles": "O=c1c2cc([N+](=O)[O-])ccc2nc2n1CCC2", "max response": "-3.29%"},
      {"smiles": "COc1ccc(OC)c(CCNC(=O)c2nn(C)c3c2CS(=O)(=O)c2ccccc2-3)c1", "max response": "-1.16%"},
      {"smiles": "CC(=O)NCCc1nc2cc(NC(=O)c3ccccc3)ccc2n1C", "max response": "20.2%"},
      {"smiles": "O=C(NCCCN1CCOCC1)c1cnn2c(-c3ccccc3)cc(-c3ccccc3)nc12", "max response": "-2.91%"},
      {"smiles": "CCNc1nc(NC(C)C)nc(N2CC(=O)N(CC(=O)OCC)C2=N)n1", "max response": "-5.32%"},
      {"smiles": "COCC1CCN(C(=O)c2ccc3oc(Cc4ccccc4)nc3c2)C1", "note": "(configuration not stated)", "max response": "39.1% (active)"},
      {"smiles": "CC1(C)OC(=O)N2CCc3ccccc3C21C", "note": "(configuration not stated)", "max response": "-1.95%"},
      {"smiles": "O=C(Nc1ccc([N+](=O)[O-])cc1)C1CC12CCC2", "note": "(configuration not stated)", "max response": "21.8% (active)"},
      {"smiles": "Cc1ccc(C(=O)Nc2c(C#N)c(C)c(C)n2Cc2ccccc2)cc1", "max response": "-2.66%"},
      {"smiles": "COc1ccc(-c2nc3c(c(SCC(=O)Nc4ccc(C(=O)O)cc4)n2)Cc2ccccc2O3)cc1", "max response": "12.1%"},
      {"smiles": "C=CCNC(=O)c1ccccc1NC(=O)c1ccc(Cl)c(S(=O)(=O)Nc2cccc(C)c2C)c1", "max response": "1.27%"},
      {"smiles": "Cc1nn(-c2ccccc2)c(C)c1NC(=O)COc1ccc(Cl)cc1Cl", "max response": "-1.6%"},
      {"smiles": "O=S(=O)(NCCCCCCNS(=O)(=O)c1c(F)cccc1F)c1ccc2c(c1)OCCO2", "max response": "-6.04%"},
      {"smiles": "Cc1ccc(NC(=O)CN2C(=O)NC(C)(c3ccc(Cl)cc3)C2=O)c(Br)c1", "note": "(configuration not stated)", "max response": "-5.49%"},
      {"smiles": "Cn1c(C(=O)N2CCCC(C(=O)NCc3ccccc3)C2)cc2sccc21", "note": "(configuration not stated)", "max response": "3.91%"},
      {"smiles": "COc1ccccc1N1CCN(c2ccc([N+](=O)[O-])nc2)CC1", "max response": "12.7%"},
      {"smiles": "CCN(CC)S(=O)(=O)c1ccc(N2CCCC2)c(NS(=O)(=O)c2cccs2)c1", "max response": "-6.15%"},
      {"smiles": "Cc1[nH]n(-c2cccc(Cl)c2)c(=O)c1-c1ccc(Cl)cc1", "max response": "12.1%"},
      {"smiles": "COc1ccc(Cl)cc1-n1c(=S)sc2c(=O)n(-c3ccc(F)cc3)c(SCC(=O)O)nc21", "max response": "0.929%"},
      {"smiles": "CC(=O)c1ccc(-c2nnc(CCC(=O)N(C)Cc3cnc4ccccn34)o2)s1", "max response": "8.64%"},
      {"smiles": "COc1ccc(N2CCN(S(=O)(=O)c3cc(Br)cnc3N)CC2)cc1", "max response": "-1.92%"},
      {"smiles": "CCOC(=O)c1cc2c(nc1NC(=S)Nc1ccccc1)CC(C)(CC)OC2", "note": "(configuration not stated)", "max response": "-1.51%"},
      {"smiles": "Cc1ccc(OC(=O)c2cc3ccccc3o2)cc1", "max response": "13.6%"},
      {"smiles": "O=C(/C=C/c1ccc(Cl)cc1)Nc1ccc(Br)cn1", "max response": "14.3%"},
      {"smiles": "CN1CCN(c2ccc(CNS(=O)(=O)c3cccc(F)c3)cc2)CC1", "max response": "-2.69%"},
      {"smiles": "CCOc1ccc(N(CC(=O)NCC2CCCO2)S(=O)(=O)c2ccc(C)cc2)cc1", "note": "(configuration not stated)", "max response": "0.744%"},
      {"smiles": "Cc1csc(NC(=O)c2ccc(-c3ccc(Cl)cc3Cl)o2)n1", "max response": "11.3%"},
      {"smiles": "CC(=O)Oc1cccc(N2C(=O)CC(Nc3ccc(N4CCOCC4)cc3)C2=O)c1", "note": "(configuration not stated)", "max response": "49% (active)"},
      {"smiles": "O=C(NCc1ccc2c(c1)OCO2)c1cc(F)c(F)cc1Cl", "max response": "16.6%"},
      {"smiles": "COc1cccc(-n2cc(C(=O)O)c3ccccc3c2=O)c1", "max response": "-2.23%"},
      {"smiles": "COc1ccc(C(=O)OCC(=O)NCC2CCCCC2)cc1S(=O)(=O)N1CCCc2ccccc21", "max response": "-2.88%"},
      {"smiles": "CC(C)(C)OC(=O)NCCCCCC(=O)N/N=C/c1coc2ccccc2c1=O", "max response": "37.7% (active)"},
      {"smiles": "COc1cc2c(cc1OC)C(C(=O)Nc1cc(C)c(OC)c(C)c1)CC(=O)N2", "note": "(configuration not stated)", "max response": "-2.52%"},
      {"smiles": "Fc1ccc(CNCc2ccc(Br)cc2)cc1", "max response": "2.17%"},
      {"smiles": "O=C1CCCN2N=C(SCC(=O)Nc3ccc(Br)cc3)SC2=N1", "max response": "7.4%"},
      {"smiles": "Cc1cc(/C=C2/SC(=O)N(CC(=O)OC(C)C)C2=O)c(C)n1C", "max response": "44% (active)"},
      {"smiles": "Cc1nnsc1C(=O)NCc1c(F)cccc1Cl", "max response": "8.44%"},
      {"smiles": "O=C(NCCC1=CCCCC1)c1ccc(Cl)c([N+](=O)[O-])c1", "max response": "39.2% (active)"},
      {"smiles": "COc1cccc(NC(=O)CN(C)C(=O)Cc2ccc(Cl)cc2Cl)c1", "max response": "-1.79%"},
      {"smiles": "O=C(Nc1ccc(Br)c2cccnc12)c1ccc(Cn2cc([N+](=O)[O-])cn2)o1", "max response": "-3.97%"},
      {"smiles": "C/C(=N\\Nc1nc2ccccc2[nH]1)c1cccs1", "max response": "36.7% (active)"},
      {"smiles": "Cc1ccc(Cl)cc1NC(=O)CN1CCN(S(=O)(=O)N2CCOCC2)CC1", "max response": "-6.26%"},
      {"smiles": "CC(Oc1cccc(Cl)c1)C(=O)NC1CC(C)(C)NC(C)(C)C1", "note": "(configuration not stated)", "max response": "-2.91%"},
      {"smiles": "Cn1c(Cc2cccs2)nnc1SCC(=O)Nc1ccccc1", "max response": "-0.893%"}
    ]}
  ]
}
